Measured values published in PubChem BioAssay AID1259421 (Broad Institute, 2018).
Where “and” joins values, the source holds several entries; their conditions need not be identical. Identical values can stand only once. Screen size: about 6,400 compounds; about 610 (9.5%) were called active. No stated cut-off is given here; in the data, active means activity change below about -70%; inconclusive means no clear call, values can overlap the other calls; inactive means above that. Only a selection was taken, and actives are over-represented in it overall. Some compounds were tested as several samples or in several runs, with calls that do not always agree.

assay: T. gondii ME49Luc in HeLa cells, luciferase assay, 72 h, no IFN-y (AID 1259421); details: stronger effect = lower value, concentration not given here

SMILES | activity change, negative = inhibition
O=C1CSC(=O)N1 | 20.7% (inactive)
S=c1[nH]c2ccccc2s1 | 14.8% (inactive) and 4.19% (inactive)
COc1ccc2c(Oc3ccc(NC(=O)c4c(C)n(CC(C)(C)O)n(-c5ccccc5)c4=O)nc3)ccnc2c1 | -67.1% (inactive) and -82.5% (active)
CCC[C@@H](NC(=O)N1C(=O)C(CC)(CC)[C@@H]1Oc1ccc(C(=O)N2CCN(C)CC2)cc1)c1ccc2c(c1)OCO2 | 4.37% (inactive)
CN[C@@H](C)[C@H]1[C@H](O)C[C@@]2(C)[C@@H]3CC[C@H]4C(C)(C)[C@@H](NC)CC[C@@]45C[C@@]35CC[C@]12C | 6.16% (inactive)
O=C(O)CCCc1c[nH]c2ccccc12 | 16.7% (inactive)
COc1cc(-c2coc3cc(OCc4ccccc4)c(OC)c(O)c3c2=O)cc(OCc2ccccc2)c1OC | -39.8% (inactive)
CCC(=O)OCC(=O)[C@@]1(OC(=O)CC)[C@H](C)CC2C3C([C@@H](O)C[C@@]21C)[C@@]1(C)C=CC(=O)C=C1C[C@H]3Cl (stereo partly specified) | 2.29% (inactive)
CNC(=O)c1ccc(C)c(-n2c(C)cc(OCc3ccc(F)cc3F)c(Br)c2=O)c1 | 9.8% (inactive)
NS(=O)(=O)c1cc2c(cc1Cl)NC=NS2(=O)=O | -6.64% (inactive) and 2.69% (inactive)
NC(Cc1ccc(O)cc1)C(=O)O (stereo unspecified) | 3.44% (inactive)
O=C(O)CN(CCN(CC(=O)O)CC(=O)O)CC(=O)O | 1.89% (inactive)
C=C1CCC2[C@](C)(CO)[C@H](O)CC[C@@]2(C)[C@@H]1C/C=C1/C(=O)OC[C@H]1O (stereo partly specified) | 9.67% (inactive)
Nc1ncnc2c1ncn2[C@@H]1O[C@H](COP(=O)(O)OP(=O)(O)OP(=O)(O)OP(=O)(O)OC[C@H]2O[C@@H](n3cnc4c(N)ncnc43)C(O)C2O)C(O)C1O (stereo partly specified) | -3.47% (inactive)
CC[C@@H](C)Nc1cc(C(=O)NC2CC3CCC(C2)N3c2ccc(C(=O)C3CC3)cn2)c(C)cc1C(N)=O (stereo partly specified) | -89.6% (active)
O=c1oc(-c2ccc(C(F)(F)F)cc2)nn1Cc1cc(Cl)ccc1O | 24.7% (inactive) and -12.8% (inactive)
CCCCC(=O)OCC(=O)[C@]1(O)Cc2c(O)c3c(c(O)c2[C@@H](O[C@H]2C[C@H](NC(=O)C(F)(F)F)[C@H](O)[C@H](C)O2)C1)C(=O)c1c(OC)cccc1C3=O | -24.8% (inactive)
Cc1cc(Nc2cc(N3CCN(C)CC3)nc(Sc3ccc(NC(=O)C4CC4)cc3)n2)n[nH]1 | -15.4% (inactive) and -14.2% (inactive) and -8.95% (inactive)
Cc1cc(C#N)cc(C)c1Oc1nc(Nc2ccc(C#N)cc2)nc(N)c1Br | -89.7% (active)
CC1(C)O[C@@H]2CC3C4CCC5=CC(=O)C=C[C@]5(C)[C@@]4(F)[C@@H](O)C[C@]3(C)[C@]2(C(=O)CO)O1 (stereo partly specified) | -0.643% (inactive)
CC(=O)Nc1ccc(S(=O)(=O)Nc2onc(C)c2C)cc1 | 6.51% (inactive)
C[C@]12C=CC(=O)C=C1CCC1C3C[C@@H](O)[C@](O)(C(=O)CO)[C@@]3(C)C[C@H](O)[C@@]12F (stereo partly specified) | -10.6% (inactive)
Cc1cc(-c2ncc(CC(=O)Nc3ccc(-c4cnccn4)cn3)cc2C)ccn1 | 5% (inactive)
COC(=O)N(C)c1c(N)nc(-c2nn(Cc3ccccc3F)c3ncccc23)nc1N | 2.65% (inactive)

SMILES | activity change, negative = inhibition
COc1ccc(CCN(C)CCc2ccc(OC)c(OC)c2)cc1OC | 7.34% (inactive) and -3.3% (inactive)
OC(CN1CCNCC1)Cn1c2ccc(Br)cc2c2cc(Br)ccc21 (stereo unspecified) | -61.8% (inactive)
COc1cc(NS(C)(=O)=O)ccc1Nc1c2ccccc2nc2ccccc12 | -35.3% (inactive) and -53.5% (inactive)
COc1ccc(CCCn2ncc3c2nc(N)n2nc(-c4ccco4)nc32)cc1 | -11.7% (inactive)
CC(=O)O[C@]1(C(C)=O)CCC2C3C=C(Cl)C4=CC(=O)[C@@H]5C[C@@H]5[C@]4(C)C3CC[C@@]21C (stereo partly specified) | 11.3% (inactive)
c1ccc(-c2[nH]ncc2-c2ccnc3ccccc23)nc1 | -65.8% (inactive) and -82.5% (active)
Clc1cccc(C=NC=Nc2cccc(Cl)c2)c1 | -3.22% (inactive)
NC(=O)C1CC2(NC(=O)NC2=O)c2cc(F)ccc2O1 (stereo unspecified) | 12.6% (inactive)
O=C(N/N=C/c1ccccc1O)c1ccccc1O | -88% (active) and -86.5% (active)
COc1cc2c(cc1OC)[C@@H]1CC(=O)[C@@H](CC(C)C)CN1CC2 | 11.3% (inactive) and 8.82% (inactive)
CC(=O)OC1C(=O)C2(C)C(O)CC3OCC3(OC(C)=O)C2C(OC(=O)c2ccccc2)C2(O)CC(OC(=O)C(O)C(NC(=O)c3ccccc3)c3ccccc3)C(C)=C1C2(C)C (stereo unspecified) | -87.7% (active)
CNC(=O)[C@H]1O[C@@H](n2cnc3c(NCc4cccc(I)c4)nc(Cl)nc32)[C@H](O)[C@@H]1O | -25.8% (inactive)
O=C(Nc1ccc([N+](=O)[O-])cc1Cl)c1cc(Cl)ccc1O | -93% (active) and 4.01% (inactive)
O=C(Nc1ccncc1)c1cc([N+](=O)[O-])ccc1Cl | -81.1% (active) and -86.9% (active)
CCc1c2c(nc3ccc(O)cc13)-c1cc3c(c(=O)n1C2)COC(=O)[C@]3(O)CC | -93.3% (active)
CC(C)(C)c1ccc(C(=O)CCCN2CCC(OC(c3ccccc3)c3ccccc3)CC2)cc1 | -87.2% (active)
C=C1/C(=C\C=C2/CCC[C@]3(C)[C@@H]([C@H](C)/C=C/C=C/C(O)(CC)CC)CC[C@@H]23)C[C@@H](O)C[C@@H]1O | 17.9% (inactive)
O=c1[nH]nc2c3c(cccc13)NC(CN1Cc3ccccc3C1)=N2 | 12.4% (inactive)
CCn1c(=O)c(-c2ccn[nH]2)cc2c(C)nc(N)nc21 | -57.4% (inactive)
CO/N=C(/C(=O)NC1C(=O)N2C(C(=O)OC(C)OC(C)=O)=C(COC(N)=O)CSC12)c1ccco1 (stereo unspecified) | 4.1% (inactive)
CCc1nc(C)ccc1O | -11.9% (inactive)
CC(=O)S[C@@H]1CC2=CC(=O)CC[C@]2(C)[C@H]2CC[C@@]3(C)[C@@H](CC[C@@]34CCC(=O)O4)[C@H]12 | -13.5% (inactive) and -2.91% (inactive)
N#CC[C@@H](C1CCCC1)n1cc(-c2ncnc3[nH]ccc23)cn1 | 1.99% (inactive)
Nc1nc2c(cnn2CCc2ccccc2)c2nc(-c3ccco3)nn12 | 16.9% (inactive) and 59.6% (inactive)

SMILES | activity change, negative = inhibition
CC1(C)C(=O)[C@@H]2C[C@@]3(O)C4=CC(=O)O[C@@H](c5ccoc5)[C@]4(C)CCC3[C@@](C)(C2=O)[C@H]1CC(=O)O (stereo partly specified) | 0.589% (inactive)
COc1cccc(/C=N/N=C/c2cccc(OC)c2)c1 | 6.04% (inactive)
CC(=O)N1CCN(c2ccc(OCC3CO[C@](Cn4ccnc4)(c4ccc(Cl)cc4Cl)O3)cc2)CC1 (stereo partly specified) | -58.1% (inactive)
Cc1oc(=O)oc1CN1CCN(c2cc3c(cc2F)c(=O)c(C(=O)O)c2n3C(C)S2)CC1 (stereo unspecified) | 19.8% (inactive)
O=C(NCCCN1CCOCC1)c1ccc(Cl)cc1 | 10.9% (inactive)
O=C(Nc1ccccc1)NC1CC(C(=O)O)Nc2cc(Cl)cc(Cl)c21 (stereo unspecified) | 13% (inactive)
COc1ccc(/C=C/c2cc(O)cc(O[C@@H]3O[C@H](CO)[C@@H](O)[C@H](O)[C@H]3O)c2)cc1 | 12.1% (inactive)
CCCCN(CCCC)C(=O)CN1C[C@H](c2ccc3c(c2)OCO3)[C@@H](C(=O)O)[C@@H]1c1ccc(OC)cc1 | 2.8% (inactive)
Cc1ccc(/C=C2/CNC/C(=C\c3ccc(C)cc3)C2=O)cc1 | -85.7% (active)
C[C@]12CCC3c4ccc(OC(=O)c5ccccc5)cc4CCC3C1CC[C@@H]2O (stereo partly specified) | -85.4% (active)
CC(C)S(=O)(=O)NC[C@H](C)c1ccc(-c2ccc(CCNS(C)(=O)=O)cc2)cc1 | 8.52% (inactive)
NC(N)=NC(=O)c1cnccn1 | 11.4% (inactive)
Cl/C(=C/n1cncn1)c1ccc(Cl)cc1Cl | -5.43% (inactive)
NC(N)=NCCNS(=O)(=O)c1cccc2cnccc12 | 0.419% (inactive) and 15.9% (inactive)
CO[C@H]1/C=C\C=C(/C)C(=O)NC2=CC(=O)C(NCCN(C)C)=C(C[C@@H](C)C[C@H](OC)[C@H](O)[C@@H](C)/C=C(\C)[C@@H]1OC(N)=O)C2=O | -69.9% (inactive) and -80.4% (active)
COC(F)(F)C(Cl)Cl | 19.6% (inactive)
C[C@]12CCC(=O)C=C1CCC1C2[C@@H](O)C[C@@]2(C)C1CC[C@]2(O)C(=O)COC(=O)CCC(=O)O (stereo partly specified) | -4.51% (inactive) and -4.05% (inactive)
C[C@H]1COc2c(C3(N)CC3)c(F)cc3c(=O)c(C(=O)O)cn1c23 | 14.1% (inactive)
O=C1NCCc2[nH]c(-c3ccncc3)cc21 | -75.8% (active)
CCN(Cc1cccc(S(=O)(=O)O)c1)c1cccc(C(=C2C=CC(=[N+](CC)Cc3cccc(S(=O)(=O)O)c3)C=C2)c2ccc(O)cc2S(=O)(=O)O)c1 | -44.9% (inactive)
CO[C@H]1CC(O[C@@H]2/C(C)=C/C[C@@H]3C[C@@H](C[C@]4(CC[C@H](C)[C@@H](C5CCCCC5)O4)O3)OC(=O)[C@@H]3C=C(C)/C(=N/O)[C@H]4OC/C(=C\C=C\[C@@H]2C)[C@]43O)O[C@@H](C)C1O (stereo partly specified) | -64.5% (inactive) and -40.6% (inactive)
O=C(O)C1(Cc2cccc(Nc3nccs3)n2)CCC(Oc2cccc(Cl)c2F)CC1 (stereo unspecified) | -34% (inactive)
C[C@H](NC(=O)[C@@H](O)c1cc(F)cc(F)c1)C(=O)N[C@@H]1C(=O)N(C)c2ccccc2-c2ccccc21 | 26.6% (inactive)
